# Measurements taken from PubChem BioAssay.
# The source made the active and inactive calls.
# Key:
# [1] = adipocyte viability effects, profiling panel, cell-based, 3T3-L1 adipocytes, calcein-AM fluorescence, 48 h, basal (AID 1163); settings: 3T3-L1 adipocytes viability, higher = more signal
# [2] = HepG2 cell viability effects, profiling panel, calcein-AM fluorescence, 48 h, basal (AID 1164); settings: higher = more signal
# [3] = MM1S cell viability effects, profiling panel, calcein-AM fluorescence, 48 h, basal (AID 1165); settings: higher = more signal;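 also: viability of MM1S multiple myeloma cells under basal unstimulated conditions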
# [4] = basal RPMI8226 viability, no added stimulus, profiling panel, cell-based, calcein-AM fluorescence, 48 h, PK04 Diversity Set (AID 1166); settings: RPMI8226 myeloma viability, higher = more signal;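 also: cells grown under basal conditions without added stimulus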
# [5] = basal HepG2 mitochondrial membrane potential changes, profiling panel, cell-based, JC-1 fluorescence, 24 h, 100 nL compound (AID 1167); settings: higher = more signal
# [6] = basal 3T3-L1 adipocyte mitochondrial potential changes, profiling panel, cell-based, JC-1 fluorescence, 3T3-L1 adipocytes, 24 h, 100 nL compound (AID 1168); settings: JC-1 mitochondrial fluorescence, higher = more signal, called active from +8 up or from −8 down
# [7] = basal RPMI8226 mitochondrial membrane potential changes, profiling panel, cell-based, JC-1 fluorescence, 24 h, 100 nL compound (AID 1169); settings: RPMI8226 myeloma, JC-1 mitochondrial potential fluorescence, higher = more signal
# [8] = basal MM1S mitochondrial membrane potential changes, profiling panel, cell-based, JC-1 fluorescence, 24 h, 100 nL compound (AID 1170); settings: higher = more signal
# [9] = A549 lung cancer cell viability effects, profiling panel, resazurin fluorescence, 24 h, PK04 Diversity Set (AID 1171); settings: higher = more signal, called active from +8 up or from −8 down
# [10] = HepG2 liver cancer cell viability effects, profiling panel, resazurin fluorescence, 24 h, PK04 Diversity Set (AID 1172); settings: higher = more signal
# [11] = basal S. cerevisiae growth modulation, no modifier, primary screen, OD600, strain BY4716, 24 h, basal condition (AID 1173); settings: OD600, 24 h, higher = more signal, called active from +8 up or from −8 down
# [12] = MM1S myeloma cell viability, profiling panel, resazurin fluorescence, basal, 24 h, PK04 Diversity Set (AID 1174); settings: higher = more signal, called active from +8 up or from −8 down;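 also: MM1S multiple myeloma cell line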
# [13] = target: Dihydroorotate dehydrogenase (quinone), mitochondrial (Plasmodium falciparum (isolate 3D7)) (UniProt Q08210); assay: PfDHODH enzyme inhibitors, primary screen, biochemical, C-terminal His tag, absorbance 600 nm (AID 1175); settings: DCIP absorbance 600 nm, higher = more signal, called active from +8 up or from −8 down;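 also: recombinant parasite enzyme with a five histidine tag at its C terminus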
# [14] = S. cerevisiae RM11-1a growth modifiers, primary screen, strain RM11-1a, OD600, basal, 24 h (AID 1177); settings: OD600, 24 h, higher = more signal, called active from +8 up or from −8 down;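 also: cultures grown under basal conditions with no added stressor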
# [15] = E. coli acrAB mutant growth effects, primary screen, E. coli filamentation inducers, strain DRC39, OD650, 24 h (AID 1178); settings: higher = more signal, called active from +8 up or from −8 down;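 also: growth measured as culture turbidity by optical density at 650 nm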
# [16] = E. coli acrAB mutant growth effects, primary screen, E. coli filamentation inducers, strain DRC39, OD650, 48 h (AID 1179);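 also: screen aims at cell division blockers that make cells filament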; settings: E. coli DRC39 delta-acrAB growth, higher = more signal, called active from +8 up or from −8 down
# [17] = RPMI8226 myeloma cell viability, profiling panel, resazurin fluorescence, basal, 24 h, PK04 Diversity Set (AID 1180); settings: higher = more signal;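 also: RPMI8826 multiple myeloma cell line at 5000 cells per well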
# [18] = target: E3 ubiquitin-protein ligase XIAP (Homo sapiens) (UniProt P98170); assay: XIAP binders, primary screen, biophysical, small-molecule microarray, fluorescence 635 nm (AID 1181); settings: small-molecule microarray binding, higher = more signal;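 also: score merges 667 nm emission and signal to noise over triplicate slides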
# [19] = test system: XIP peptide (Xip251-270) binding; assay: small-molecule binders of XIP peptide, primary screen, biochemical, small-molecule microarray, fluorescence 635/667 nm, 0.1 µg/mL protein (AID 1182); settings: fluorescent protein binding, 635 nm, higher = more signal, called active from +8 up or from −8 down
# XIP peptide (Xip251-270) = assay: small-molecule binders of XIP peptide, primary screen, biochemical, small-molecule microarray, fluorescence 635/667 nm, 0.5 µg/mL protein (AID 1183); settings: small-molecule microarray binding, fluorescence 635 nm; higher = more signal
# Sequence of E3 ubiquitin-protein ligase XIAP (Homo sapiens) (P98170 whole entry, looked up): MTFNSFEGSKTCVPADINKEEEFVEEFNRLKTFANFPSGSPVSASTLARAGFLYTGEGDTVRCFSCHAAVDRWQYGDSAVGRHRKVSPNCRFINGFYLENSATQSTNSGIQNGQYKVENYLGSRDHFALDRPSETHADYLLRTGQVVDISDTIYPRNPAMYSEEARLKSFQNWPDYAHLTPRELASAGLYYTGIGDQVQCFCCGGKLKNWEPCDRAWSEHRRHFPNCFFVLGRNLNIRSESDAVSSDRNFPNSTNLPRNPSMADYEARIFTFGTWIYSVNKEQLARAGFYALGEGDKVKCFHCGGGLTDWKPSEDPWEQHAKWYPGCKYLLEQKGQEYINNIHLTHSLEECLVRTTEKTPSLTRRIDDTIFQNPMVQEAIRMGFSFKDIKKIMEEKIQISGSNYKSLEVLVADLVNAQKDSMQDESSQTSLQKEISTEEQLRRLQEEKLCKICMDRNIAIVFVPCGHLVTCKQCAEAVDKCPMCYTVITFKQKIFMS
# Sequence of Dihydroorotate dehydrogenase (quinone), mitochondrial (Plasmodium falciparum (isolate 3D7)) (Q08210 whole entry, looked up): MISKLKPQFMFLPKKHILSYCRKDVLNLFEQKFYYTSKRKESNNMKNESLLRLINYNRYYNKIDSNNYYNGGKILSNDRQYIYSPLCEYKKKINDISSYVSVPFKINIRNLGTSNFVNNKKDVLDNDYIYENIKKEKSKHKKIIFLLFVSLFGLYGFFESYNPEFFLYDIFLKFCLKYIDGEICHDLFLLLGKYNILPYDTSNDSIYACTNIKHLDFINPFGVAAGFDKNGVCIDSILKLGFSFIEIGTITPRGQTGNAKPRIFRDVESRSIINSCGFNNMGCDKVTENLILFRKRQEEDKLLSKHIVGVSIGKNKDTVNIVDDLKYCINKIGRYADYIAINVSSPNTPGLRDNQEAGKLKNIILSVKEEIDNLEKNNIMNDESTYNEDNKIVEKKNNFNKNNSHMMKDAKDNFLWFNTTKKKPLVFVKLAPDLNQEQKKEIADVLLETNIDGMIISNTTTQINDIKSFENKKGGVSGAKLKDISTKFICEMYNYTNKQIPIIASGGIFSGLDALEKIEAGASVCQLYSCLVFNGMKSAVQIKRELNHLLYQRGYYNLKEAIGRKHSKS
Structure (SMILES),z-score [1],z-score [2],z-score [3],z-score [4],z-score [5],z-score [6],z-score [7],z-score [8],z-score [9],z-score [10],z-score [11],z-score [12],composite z-score [13],z-score [14],z-score [15],z-score [16],z-score [17],composite z-score [18],composite z-score [19],composite z-score (XIP peptide (Xip251-270))
COC(=O)C(CC#Cc1ccc2c(c1)[C@]1(C(=O)N2)[C@H](c2ccccc2OCCO)N2[C@H](c3ccccc3)[C@H](c3ccccc3)OC(=O)[C@H]2[C@@H]1C(=O)N1CCCCCCC1)C(=O)OC,1.89,-0.0172,0.578,-0.576,0.87,-0.239 (inactive),-0.395,-1.32,1.9 (inactive),0.0437,1.31 (inactive),1.19 (inactive),-2.8 (inactive),1.23 (inactive),0.723 (inactive),-0.34 (inactive),1.17,1.72,6.51 (inactive),0.937
COCCOC(=O)N1C(=O)[C@@]2(c3cc(C#CCNC(N)=O)ccc31)[C@H](c1ccccc1OCCO)N1[C@H](c3ccccc3)[C@H](c3ccccc3)OC(=O)[C@H]1[C@@H]2C(=O)Nc1nc2ccccc2s1,1.32,-0.272,-1.56,0.501,-2.92,1.04 (inactive),-1.06,-1.32,0.627 (inactive),0.0177,-0.267 (inactive),1.22 (inactive),-0.183 (inactive),1.17 (inactive),-0.17 (inactive),0.599 (inactive),1.39,0.396,-0.377 (inactive),0.501
COc1ccc(C#Cc2ccc3c(c2)[C@]2(C(=O)N3)[C@H](c3ccc(O)cc3)N3[C@H](c4ccccc4)[C@H](c4ccccc4)OC(=O)[C@H]3[C@@H]2C(=O)N2CCN(c3ncccn3)CC2)cc1,1.37,0.385,-0.233,-0.474,-0.16,1.57 (inactive),-0.719,0.463,0.682 (inactive),-0.169,0.0719 (inactive),0.95 (inactive),0.848 (inactive),0.537 (inactive),0.0488 (inactive),0.255 (inactive),1.19,-0.0062,1.62 (inactive),0.388
C=C(/C(=C/C[C@H](OC(C)=O)c1cccc(OCCO)c1)c1cc(C(=O)OC)ccc1OC)C(C)C,0.911,0.454,-0.181,0.587,1.66,1.91 (inactive),0.00485,0.343,3.57 (inactive),1.97,-1.63 (inactive),1.92 (inactive),-0.569 (inactive),-1.29 (inactive),2.48 (inactive),1.67 (inactive),1.87,0.0479,-0.139 (inactive),-0.595
COc1c(C)cc(-c2cc3c(c(CCc4ccccc4)n2)[Si](C(C)C)(C(C)C)OC3)cc1C,1.27,-0.277,-1.5,0.0965,-2.26e-05,0.334 (inactive),0.667,0.168,1.38 (inactive),1.64,-0.966 (inactive),1.93 (inactive),-0.545 (inactive),-1.43 (inactive),1.75 (inactive),1.08 (inactive),1.37,-0.172,0.461 (inactive),-0.436
O=C(NCc1ccccc1)[C@@H]1c2ccccc2C(=O)N(Cc2ccccc2Cl)[C@H]1c1ccc(CO)cc1,1.23,-0.005,0.138,-0.256,1.99,-0.0174 (inactive),-0.939,-0.0877,1.39 (inactive),0.714,-1.18 (inactive),0.687 (inactive),-1.17 (inactive),-1.44 (inactive),0.392 (inactive),0.123 (inactive),1.63,0.0115,0.188 (inactive),0.819
COCCOC(=O)N1C(=O)[C@@]2(c3cc(C#CCCO)ccc31)[C@H](c1ccccc1OCCO)N1[C@H](c3ccccc3)[C@H](c3ccccc3)OC(=O)[C@H]1[C@@H]2C(=O)NC[C@H](O)c1ccccc1,0.915,-0.527,-0.377,-1.11,0.278,1.96 (inactive),-0.73,-1.3,1.56 (inactive),1.43,-0.769 (inactive),0.716 (inactive),-0.375 (inactive),-0.404 (inactive),2.24 (inactive),2.23 (inactive),0.433,-0.0446,0.533 (inactive),0.705
C=CCN1C(=O)[C@@]2(O[C@@H](CCn3cc(CCO)nn3)[C@H]([Si](C)(C)c3ccc(OC)cc3)[C@H]2C)c2cc(N3C(=O)c4cccc5cccc3c45)ccc21,0.0493,-4.79,-2.73,-4.46,-2.84,1.32 (inactive),-1.15,-2.09,-5.51 (inactive),-6.41,-1.2 (inactive),-9.06 (active),-0.0753 (inactive),1.19 (inactive),2.37 (inactive),2.05 (inactive),-6.23,0.137,0.254 (inactive),0.339
C=CC[C@]1(C(=O)N(C)C)N=C(c2ccc(OCCCO)cc2)O[C@H]1c1ccccc1CN=[N+]=[N-],0.988,1.18,-1.17,-0.862,2.11,0.0328 (inactive),-0.942,-0.587,1.26 (inactive),0.481,-1.26 (inactive),0.838 (inactive),-0.0916 (inactive),-0.197 (inactive),1.53 (inactive),0.442 (inactive),0.747,0.0471,0.137 (inactive),0.53
COc1ccc([Si](C)(C)[C@H]2[C@H](CC(=O)N(CCO)Cc3ccccc3)O[C@@]3(C(=O)N(Cc4ccc(N5CCC5=O)cc4)c4ccccc43)[C@@H]2C)cc1,0.816,-0.861,-1.22,-3.56,0.197,1.44 (inactive),-0.995,0.233,-1.1 (inactive),0.0408,-0.344 (inactive),-1.3 (inactive),-0.983 (inactive),1.73 (inactive),1.61 (inactive),1.46 (inactive),-1.97,-0.0948,2.44 (inactive),0.365
C=C(C(=O)CC[C@H](OC(C)=O)c1ccc(CO)o1)C(C)C,2.11,-1.14,-2.73,-0.639,0.672,2.3 (inactive),-0.378,0.548,-0.158 (inactive),0.0204,-0.273 (inactive),0.0516 (inactive),-0.969 (inactive),-0.487 (inactive),1.63 (inactive),0.359 (inactive),0.739,0.0028,2.48 (inactive),-0.365
O=C(O)[C@H]1C[C@H]2C(=O)NCC(=O)N2[C@H]1c1cccc(OCCO)c1,0.926,-0.59,-1.13,-0.319,1.27,-0.116 (inactive),-0.186,1.14,-0.0876 (inactive),0.354,-1.62 (inactive),1.21 (inactive),-1.04 (inactive),-1.25 (inactive),0.712 (inactive),-0.057 (inactive),0.62,0.182,0.865 (inactive),0.938
CC(C)C[C@@H]1NC(=O)[C@@H]2C[C@H](C(=O)NCCCCCNC(=O)CS)[C@H](c3cccc(OCCO)c3)N2C1=O,1.28,-0.646,-1,0.134,0.236,0.321 (inactive),0.14,0.072,0.621 (inactive),0.474,-0.928 (inactive),1.47 (inactive),-0.168 (inactive),-1.14 (inactive),0.186 (inactive),-0.115 (inactive),0.673,-0.0351,1.58 (inactive),0.785
O=C1c2ccccc2[C@@]2(Cc3ccccc3N(CC(F)(F)F)C2=O)[C@H](c2ccc(CO)cc2)N1Cc1ccccc1C(F)(F)F,0.559,-0.167,0.733,-1.08,0.288,1.05 (inactive),0.753,0.197,-0.203 (inactive),0.528,-0.829 (inactive),1.02 (inactive),-3.56 (inactive),-0.49 (inactive),-0.136 (inactive),-0.344 (inactive),1.05,-0.0446,-0.765 (inactive),-1.23
[N-]=[N+]=Nc1ccccc1[C@H]1OC(c2ccc(OCCCO)cc2)=N[C@@]1(Cc1ccccc1)C(N)=O,1.26,0.13,-3.09,-3.37,0.912,3.11 (inactive),-1.05,-1.45,-1.6 (inactive),0.0234,-1.69 (inactive),-1.29 (inactive),-0.227 (inactive),0.401 (inactive),2.24 (inactive),1.45 (inactive),-1.96,-0.0351,1.05 (inactive),0.657
COC(=O)C1=CC(c2ccc(CO)cc2)=CC(c2cccs2)N(C)C=C1C(=O)OC (stereo not given),2.32,-0.0015,-0.517,-0.257,0.636,0.375 (inactive),-0.327,0.12,0.446 (inactive),-0.419,-2.16 (inactive),0.173 (inactive),-1.75 (inactive),-0.688 (inactive),1.05 (inactive),0.542 (inactive),1.05,0.0049,1.84 (inactive),0.302
C[N+](C)(C)CCCCNC(=O)[C@@H]1C[C@@H]2C(=O)NCC(=O)N2[C@@H]1c1cccc(OCCO)c1,-0.0369,0.653,0.499,0.089,1.04,0.294 (inactive),-0.361,-0.552,-0.105 (inactive),0.165,-0.0902 (inactive),1.38 (inactive),-27.8 (active),-1.21 (inactive),1.87 (inactive),1.77 (inactive),0.356,0.602,0.71 (inactive),0.865
CCCC[C@@H](O)C1=C(C)C[C@H]2C(=O)N(C)C(=O)[C@H]2[C@H]1CO,-0.552,0.257,0.0991,-0.0268,1.2,1.01 (inactive),-0.363,0.613,0.199 (inactive),0.648,-3.48 (inactive),0.987 (inactive),0.312 (inactive),-1.09 (inactive),2.71 (inactive),1.75 (inactive),1.03,0.0769,0.627 (inactive),0.586
